High-throughput results deposited in PubChem BioAssay by SRMLSC.
Hits are enriched below; roughly 6.3% of the tested compounds scored in any of these assays.
PMK inhibit: inhibitors of Streptococcus pneumoniae phosphomevalonate kinase. purified PMK, PK/LDH-coupled NADH absorbance 340 nm. inhibition, % at 10 µM. 65,000 compounds, 0.49% hits. AID 539;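 active = top-ranked compounds by inhibition in the single 10 µM screen, taking a fixed number of the strongest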
Spn MK inh: S. pneumoniae mevalonate kinase inhibition; inhibition, % at 10 µM; purified MK, PK/LDH-coupled NADH absorbance 340 nm; 65,000 compounds, 0.48% hits;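 active = ranked among the strongest by inhibition in the single 10 µM screen, a fixed top-ranked set picked for dose follow-up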
DPM-DC inhibit: S. pneumoniae DPM-DC inhibition | purified DPM-DC, PK/LDH coupled NADH fluorescence | calls only at 10 µM | 65,000 compounds, 0.49% hits;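 active = the 320 compounds with the highest percent inhibition in the single-dose primary screen, excluding strongly autofluorescent ones, cut at about 32% in these data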;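 also: kinetic rate of NADH fluorescence loss reporting ADP formed by the decarboxylase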
NADH coupling: blocks coupling enzymes of NAD/NADH assays | coupled PK/LDH NADH assays, four targets | IC50, µM (doses to about 10 µM) | 65,000 compounds, 0.02% hits;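 active = single-dose screening hits from any of four coupled enzyme assays that gave an IC50 when retested across doses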;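 also: the DPM-DC format reads NADH fluorescence rather than 340 nm absorbance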
Autofluor 339: intrinsic fluorescence of library compounds, ex339/em460 – biochemical, MLSMR library, data from DPM-DC assay, artefact control, profiling panel | 65,000 compounds, 5.5% hits | fluorescence fold increase at 10 µM | compound autofluorescence, ex339/em460 nm, NADH buffer; hits give high values; 1 = no-compound wells, NADH background | AID 709;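 active = at 10 µM, mean starting fluorescence two-fold or more over control wells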;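 also: signal is the first read of a kinetic run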
A340 absorber: absorbance at 340 nm | compound absorbance at 340 nm, fold over control | fold change at 10 µM | 65,000 tested, under 10 active | AID 708;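 active = at 10 µM dose, initial 340 nm absorbance at least 2 fold that of control wells; inactive = change under 2 fold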;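 also: initial absorbance extrapolated from kinetic A340 decline of NADH oxidation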
Of the large screens only hits and unclear results are named; the others gave an inactive call.

CCCn1nnc(NC(=O)c2ccco2)n1	none
Cc1cc(N)n2ncc(-c3ccccc3)c2n1	none
COc1ccc2cc(CN(C(=O)Nc3ccccc3OC)C3CCCC3)c(=O)[nH]c2c1	none
COc1ccc(-c2nc(C(N)=O)c3[nH]c(=O)n(-c4cccc(Cl)c4)c3n2)cc1OC	none
CCCc1cc(=O)oc2cc(OCC(=O)OC)cc(OCC(=O)OC)c12	Autofluor 339 2.1 (not shown: DPM-DC inhibit)
O=C(CCc1nc(-c2ccccc2F)no1)NCCN1CCc2ccccc2C1	DPM-DC inhibit active
CC1(C)Cc2c(C#N)c(N3CCOCC3)nc(-c3ccccc3)c2CO1	Autofluor 339 2.2 (not shown: DPM-DC inhibit)
COc1ccc2nc3oc(C(=O)NCc4cccs4)cc3cc2c1	DPM-DC inhibit active, Autofluor 339 3.9
CCOC(=O)c1ccc(NC(=O)c2ccc3c(c2)OCO3)cc1	none
COc1ccc(-c2ccc(-c3nnc(-c4cc(OC)ccc4OC)o3)cc2)cc1	Autofluor 339 3.69 (not shown: DPM-DC inhibit)
CCCNC(=O)C1CC(=O)N(c2ccc(OCC(=O)Nc3cc(C)cc(C)c3)cc2)C1 (configuration not stated)	none
CCOC(=O)c1c(NC(=O)c2ccco2)sc2c1CCCCC2	Autofluor 339 2.1 (not shown: DPM-DC inhibit)
COc1ccc(-c2nnc(N)s2)cc1	none
COc1cc2c(cc1OC)CN(C(=O)Cc1ccc(OC)c(S(=O)(=O)N3CCOCC3)c1)CC2	none
N#Cc1nc(-c2ccccc2F)oc1N1CCCC1	Autofluor 339 3.6 (not shown: DPM-DC inhibit)
CCCCn1c(SCc2c(C)noc2C)nc2cc(S(N)(=O)=O)ccc21	none
CCOc1cc(C(=O)NCc2nnc(SCC(=O)OC)n2C)cc(OCC)c1OCC	PMK inhibit 12.0
CC1CN(c2oc(-c3ccco3)nc2C#N)CC(C)O1 (configuration not stated)	Autofluor 339 3.8 (not shown: DPM-DC inhibit)
CN(CCNC(=O)C1CC(=O)N(c2ccc(F)c(Cl)c2)C1)Cc1ccccc1 (configuration not stated)	none
O=c1c2cc(N3CCOCC3)ccc2[nH]c(=S)n1Cc1ccco1	Autofluor 339 3.54
c1ccc2c(c1)[nH]c1c(NCC3CCCO3)ncnc12 (configuration not stated)	Autofluor 339 2.8
CCN(CC)Cc1c[nH]c2c(C(=O)OC)cccc12	Autofluor 339 2.1 (not shown: DPM-DC inhibit)
Cc1nc2c(C)cccn2c1/C(O)=C1\C(=O)C(=O)N(CCN(C)C)C1c1ccncc1 (configuration not stated)	none
O=C(c1cc(-c2ccco2)on1)N1CCCc2ccccc21	PMK inhibit 31, Spn MK inh 50
CC(C)(C)NC1=CC(=O)OC12CCCCC2	none
O=c1cc(O)c2c(=O)[nH]c(=O)n(-c3ccccc3)c2[nH]1	PMK inhibit 25
COc1ccc2cc3cc(C(=O)NCc4ccccn4)oc3nc2c1	Autofluor 339 5.07 (not shown: DPM-DC inhibit)
N#Cc1nc(-c2ccc(F)cc2)oc1NCc1cccc2c1OCO2	none
O=C(Cn1c(=O)c2c(ncn2Cc2ccccc2)n(Cc2ccccc2)c1=O)N1CCCC1	none
Fc1ccc(-c2cc3nc(-c4ccccc4)cc(N4CCOCC4)n3n2)cc1	Autofluor 339 2.11 (not shown: DPM-DC inhibit)
CC(C)c1ccc2oc(-c3cc(N)ccc3O)nc2c1	none
Cc1ccc2nc(-c3ccccc3)cn2c1	Autofluor 339 2.9
CCCCCCc1ccc(OCC(=O)O)cc1OCC(=O)O	none
Cc1cc(=O)oc2cc(OCc3nnc(-c4ccccc4Br)o3)ccc12	Autofluor 339 4.5 (not shown: DPM-DC inhibit)
CCN(CC)C(=O)c1cc(-c2ccccc2OC)on1	none
COCCn1c(N)c(C(=O)NCC2CCCO2)c2nc3ccccc3nc21 (configuration not stated)	Autofluor 339 2.4 (not shown: DPM-DC inhibit)
Cc1cc(C(=O)CSCc2nnc3n(CCC(C)C)c(=O)c4ccccc4n23)c(C)n1C	none
Cc1cccc(C)c1NC(=O)C(c1ccccc1)N1CCN(C(=O)c2ccco2)CC1 (configuration not stated)	DPM-DC inhibit active
COc1nc(-c2ccc(Cl)cc2)ccc1-c1noc(-c2ccncc2)n1	Autofluor 339 2.8
Cn1cnc2c(sc3nc(N4CCOCC4)c4c(c32)CC(C)(C)OC4)c1=O	none (not shown: DPM-DC inhibit)
CCOC(=O)c1ccc(N2C(=O)C(O)=C(C(C)=O)C2c2ccc(O)c(OC)c2)cc1 (configuration not stated)	none
Cc1nn2c(-c3ccc(Cl)cc3Cl)nnc2s1	none
O=C(c1cnn2c(C(F)(F)F)cc(-c3ccccc3)nc12)N1CCOCC1	none
Cc1csc(N(C)C(=O)CSc2nnc(COc3cccc4ccccc34)o2)n1	none
CCN(CC)c1nc(N2CCOCC2)c(C#N)c2c1CN(C)CC2	none
